# Data taken from PubChem BioAssay AID1159580 (chemical genetic matrix, 2015).
# Where “and” joins values, the source holds several entries; their conditions need not be identical. Equal entries are not always repeated. The campaign covered roughly 5,500 compounds. About 2,000 (36%) were called active. Inconclusive results (about 18%) are left out. The list shows a part of the results. Unmarked numbers belong to inactive results. No stated cut-off is given here; in the data, active means normalized growth mostly below about 0.91 (no sharp cut-off); inconclusive means no clear call, values can overlap the other calls; inactive means mostly above about 0.92.
# Experiment: chemical genetic growth profiling, strain panel (AID 1159580);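 further: tested at 20 µM; growth read once vehicle control cultures reached saturation at 30 °C; 1 = growth at the plate median or of vehicle wells; lower values mean less growth of the strain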
# Settings: growth OD
smiles,measurement,setting,value
COc1ccc(-c2coc3cc(O)cc(O)c3c2=O)cc1,normalized growth,"S. cerevisiae deletion strains, locus YAL013W, strain DEP1, hits give low values",0.497 (active)
same,normalized growth,"S. cerevisiae deletion strains, locus YBR021W, strain FUR4, hits give low values",0.988
same,normalized growth,"S. cerevisiae deletion strains, locus YBR229C, strain ROT2, hits give low values",0.77 (active)
same,normalized growth,"S. cerevisiae deletion strains, locus YCL029C, strain bik1, hits give low values",0.496 (active)
same,normalized growth,"S. cerevisiae deletion strains, locus YDL035C, strain GPR1, hits give low values",0.241 (active)
same,normalized growth,"S. cerevisiae deletion strains, locus YDL074C, strain BRE1, hits give low values",0.261 (active)
same,normalized growth,"S. cerevisiae deletion strains, locus YDL101C, strain DUN1, hits give low values",0.358 (active)
same,normalized growth,"S. cerevisiae deletion strains, locus YDL134C, strain PPH21, hits give low values",0.295 (active)
same,normalized growth,"S. cerevisiae deletion strains, locus YDL185W, strain tfp1, hits give low values",0.899 (active)
same,normalized growth,"S. cerevisiae deletion strains, locus YDL192W, strain arf1, hits give low values",0.28 (active)
same,normalized growth,"S. cerevisiae deletion strains, locus YDR101C, strain arx1, hits give low values",0.504 (active)
same,normalized growth,"S. cerevisiae deletion strains, locus YDR150W, strain NUM1, hits give low values",0.323 (active)
same,normalized growth,"S. cerevisiae deletion strains, locus YDR162C, strain NBP2, hits give low values",0.12 (active)
same,normalized growth,"S. cerevisiae deletion strains, locus YDR318W, strain mcm21, hits give low values",0.265 (active)
same,normalized growth,"S. cerevisiae deletion strains, locus YDR388W, hits give low values",0.286 (active)
same,normalized growth,"S. cerevisiae deletion strains, locus YDR502C, strain sam2, hits give low values",0.287 (active)
same,normalized growth,"S. cerevisiae deletion strains, locus YEL061C, strain CIN8, hits give low values",0.206 (active)
same,normalized growth,"S. cerevisiae deletion strains, locus YER110C, hits give low values",0.539 (active)
same,normalized growth,"S. cerevisiae deletion strains, locus YER155C, strain BEM2, hits give low values",0.199 (active)
same,normalized growth,"S. cerevisiae deletion strains, locus YER167W, strain BCK2, hits give low values",0.178 (active)
same,normalized growth,"S. cerevisiae deletion strains, locus YGL078C, strain dbp3, hits give low values",0.649 (active)
same,normalized growth,"S. cerevisiae deletion strains, locus YGL086W, strain mad1, hits give low values",0.258 (active)
same,normalized growth,"S. cerevisiae deletion strains, locus YGL248W, strain PDE1, hits give low values",0.286 (active)
same,normalized growth,"S. cerevisiae deletion strains, locus YGR078C, strain PAC10, hits give low values",0.227 (active)
same,normalized growth,"S. cerevisiae deletion strains, locus YGR135W, strain pre9, hits give low values",0.314 (active)
same,normalized growth,"S. cerevisiae deletion strains, locus YGR229C, strain SMI1, hits give low values",0.196 (active)
same,normalized growth,"S. cerevisiae deletion strains, locus YGR252W, strain gcn5, hits give low values",0.507 (active)
same,normalized growth,"S. cerevisiae deletion strains, locus YHR030C, strain SLT2, hits give low values",0.248 (active) and 0.299 (active)
same,normalized growth,"S. cerevisiae deletion strains, locus YHR079C, strain IRE1 (second series), hits give low values",0.526 (active)
same,normalized growth,"S. cerevisiae deletion strains, locus YHR079C, strain IRE1, hits give low values",0.293 (active)
same,normalized growth,"S. cerevisiae deletion strains, locus YHR094C, strain hxt1, hits give low values",0.627 (active)
same,normalized growth,"S. cerevisiae deletion strains, locus YHR129C, strain ARP1, hits give low values",0.363 (active)
same,normalized growth,"S. cerevisiae deletion strains, locus YHR200W, strain rpn10, hits give low values",0.513 (active)
same,normalized growth,"S. cerevisiae deletion strains, locus YIL066C, strain RNR3, hits give low values",0.361 (active)
same,normalized growth,"S. cerevisiae deletion strains, locus YIL073C, strain SPO22, hits give low values",0.532 (active)
same,normalized growth,"S. cerevisiae deletion strains, locus YIL125W, strain kgd1, hits give low values",0.697 (active)
same,normalized growth,"S. cerevisiae deletion strains, locus YIR030C, strain dcg1, hits give low values",0.465 (active)
same,normalized growth,"S. cerevisiae deletion strains, locus YJL095W, strain BCK1, hits give low values",0.172 (active) and 0.287 (active)
same,normalized growth,"S. cerevisiae deletion strains, locus YJL134W, strain LCB3, hits give low values",0.7 (active)
same,normalized growth,"S. cerevisiae deletion strains, locus YJL168C, strain set2, hits give low values",0.888 (active)
same,normalized growth,"S. cerevisiae deletion strains, locus YJL187C, strain SWE1 (second series), hits give low values",0.353 (active)
same,normalized growth,"S. cerevisiae deletion strains, locus YJR043C, strain POL32, hits give low values",0.374 (active)
same,normalized growth,"S. cerevisiae deletion strains, locus YJR066W, strain TOR1, hits give low values",0.16 (active)
same,normalized growth,"S. cerevisiae deletion strains, locus YJR075W, strain HOC1, hits give low values",0.179 (active)
same,normalized growth,"S. cerevisiae deletion strains, locus YKL009W, strain mrt4, hits give low values",0.484 (active)
same,normalized growth,"S. cerevisiae deletion strains, locus YKL068W, hits give low values",0.964
same,normalized growth,"S. cerevisiae deletion strains, locus YKL085W, strain MDH1 (second series), hits give low values",0.604 (active)
same,normalized growth,"S. cerevisiae deletion strains, locus YKL085W, strain MDH1, hits give low values",0.604 (active)
same,normalized growth,"S. cerevisiae deletion strains, locus YKL190W, strain CNB1, hits give low values",0.223 (active)
same,normalized growth,"S. cerevisiae deletion strains, locus YKR001C, strain vps1, hits give low values",0.189 (active)
same,normalized growth,"S. cerevisiae deletion strains, locus YLR039C, strain RIC1, hits give low values",0.241 (active)
same,normalized growth,"S. cerevisiae deletion strains, locus YLR058C, strain SHM2, hits give low values",0.365 (active)
same,normalized growth,"S. cerevisiae deletion strains, locus YLR102C, strain apc9, hits give low values",0.625 (active)
same,normalized growth,"S. cerevisiae deletion strains, locus YLR113W, strain HOG1, hits give low values",0.332 (active)
same,normalized growth,"S. cerevisiae deletion strains, locus YLR262C, strain YPT6, hits give low values",0.181 (active)
same,normalized growth,"S. cerevisiae deletion strains, locus YLR268W, strain sec22, hits give low values",0.211 (active)
same,normalized growth,"S. cerevisiae deletion strains, locus YLR330W, strain CHS5, hits give low values",0.356 (active)
same,normalized growth,"S. cerevisiae deletion strains, locus YLR342W, strain FKS1 (second series), hits give low values",0.289 (active)
same,normalized growth,"S. cerevisiae deletion strains, locus YLR371W, strain rom2, hits give low values",0.493 (active)
same,normalized growth,"S. cerevisiae deletion strains, locus YLR418C, strain cdc73, hits give low values",0.192 (active)
same,normalized growth,"S. cerevisiae deletion strains, locus YML016C, strain PPZ1, hits give low values",0.444 (active)
same,normalized growth,"S. cerevisiae deletion strains, locus YML032C, strain rad52, hits give low values",0.449 (active)
same,normalized growth,"S. cerevisiae deletion strains, locus YML124C, strain tub3, hits give low values",0.449 (active)
same,normalized growth,"S. cerevisiae deletion strains, locus YMR078C, strain ctf18, hits give low values",0.407 (active)
same,normalized growth,"S. cerevisiae deletion strains, locus YMR223W, strain ubp8, hits give low values",0.297 (active)
same,normalized growth,"S. cerevisiae deletion strains, locus YMR263W, strain SAP30, hits give low values",0.424 (active)
same,normalized growth,"S. cerevisiae deletion strains, locus YMR307W, strain GAS1, hits give low values",0.148 (active)
same,normalized growth,"S. cerevisiae deletion strains, locus YNL067W, strain RPL9B, hits give low values",0.234 (active)
same,normalized growth,"S. cerevisiae deletion strains, locus YNL128W, strain TEP1, hits give low values",0.272 (active)
same,normalized growth,"S. cerevisiae deletion strains, locus YNL153C, strain GIM3, hits give low values",0.439 (active)
same,normalized growth,"S. cerevisiae deletion strains, locus YNL183C, strain NPR1, hits give low values",0.228 (active)
same,normalized growth,"S. cerevisiae deletion strains, locus YNL233W, strain BNI4, hits give low values",0.242 (active)
same,normalized growth,"S. cerevisiae deletion strains, locus YNL250W, strain rad50, hits give low values",0.789 (active)
same,normalized growth,"S. cerevisiae deletion strains, locus YNL271C, strain bni1, hits give low values",0.623 (active)
same,normalized growth,"S. cerevisiae deletion strains, locus YNL298W, strain CLA4, hits give low values",0.459 (active)
same,normalized growth,"S. cerevisiae deletion strains, locus YNL307C, strain MCK1, hits give low values",0.114 (active)
same,normalized growth,"S. cerevisiae deletion strains, locus YNL322C, strain KRE1, hits give low values",0.337 (active)
same,normalized growth,"S. cerevisiae deletion strains, locus YNR052C, strain pop2, hits give low values",0.656 (active)
same,normalized growth,"S. cerevisiae deletion strains, locus YOL006C, strain TOP1, hits give low values",0.29 (active)
same,normalized growth,"S. cerevisiae deletion strains, locus YOL012C, strain htz1",0.231
same,normalized growth,"S. cerevisiae deletion strains, locus YOL147C, strain pex11, hits give low values",0.362 (active)
same,normalized growth,"S. cerevisiae deletion strains, locus YOR061W, strain CKA2, hits give low values",0.432 (active)
same,normalized growth,"S. cerevisiae deletion strains, locus YOR069W, strain VPS5, hits give low values",0.501 (active)
same,normalized growth,"S. cerevisiae deletion strains, locus YOR136W, strain idh2, hits give low values",0.304 (active)
same,normalized growth,"S. cerevisiae deletion strains, locus YOR144C, strain elg1, hits give low values",0.652 (active)
same,normalized growth,"S. cerevisiae deletion strains, locus YOR184W, strain ser1, hits give low values",0.111 (active)
same,normalized growth,"S. cerevisiae deletion strains, locus YOR231W, strain MKK1, hits give low values",0.288 (active)
same,normalized growth,"S. cerevisiae deletion strains, locus YOR316C, strain cot1, hits give low values",0.636 (active)
same,normalized growth,"S. cerevisiae deletion strains, locus YPL055C, strain LGE1, hits give low values",0.176 (active)
same,normalized growth,"S. cerevisiae deletion strains, locus YPL241C, strain CIN2, hits give low values",0.289 (active)
same,normalized growth,"S. cerevisiae deletion strains, locus YPL256C, strain CLN2, hits give low values",0.345 (active)
same,normalized growth,"S. cerevisiae deletion strains, locus YPR119W, strain clb2, hits give low values",0.308 (active)
same,normalized growth,"S. cerevisiae deletion strains, locus YPR141C, strain kar3, hits give low values",0.935
same,normalized growth,"S. cerevisiae deletion strains, locus YPR163C, strain tif3, hits give low values",0.207 (active)
same,normalized growth,"S. cerevisiae deletion strains, locus YPR167C, strain met16, hits give low values",0.44 (active)
same,normalized growth,"S. cerevisiae deletion strains, strain wtn01, hits give low values",0.226 (active)
same,normalized growth,"S. cerevisiae strains, strain wild type, hits give low values",0.244 (active)
